# Measured values: PubChem BioAssay (NCI)
# This is part of a sample that, as a whole, favours compounds with a hit. Of some 83,000 tested, about 20% had one in any assay.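 The test compound was applied at a single concentration to cells in 96-well plates for 48 hours, and percent growth was recorded.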 Unmarked numbers belong to inactive results. The source made the active and inactive calls.
# Tested on: HOP-92 NSCLC
# Experiment: NCI-60 one-dose screen, 48 h (100 = growth as untreated, 0 = no growth, -100 = all killed)
# Conditions: 10 µM unless noted
# Method: Growth inhibition of the HOP-92 human Non-Small Cell Lung tumor cell line is measured as a screen for anti-cancer activity. Cells are grown in 96 well plates and exposed to the test compound for 48 hours. Compounds are tested at a single concentration, which is 10^-5 M for most compounds. The reported endpoint is percent growth (GI% or GIPRCNT), where numbers from 0 - 100% represent growth inhibition, and numbers from -100% - 0 represent cell death. For example, a value of 40 represents 60% growth inhibition. A value of 0 means no net growth occurred over the course of the experiment. A value of -40 indicates 40% of cells at the beginning of the experiment died by the end of the experiment. A value of -100 means all cells are dead at the end of the experiment.
# NCI-60 Human Tumor Cell Lines Screen was performed using the standard one-dose NCI protocol, which is described in more detail at https://dtp.cancer.gov/discovery_development/nci-60/default.htm.
# Compounds with GIPRCNT values below 10 were considered active. Activity score was based on GIPRCNT using the following formula: […]
# Score is 0 for GIPRCNT values of 100 or above, 50 for GIPRCNT values of 0, and 100 for GIPRCNT values of -100.
row,SMILES,growth
1,O=Cc1ccc(F)cc1,103%
2,C/C(=N\N=C(/C)c1cccc([N+](=O)[O-])c1)c1cccc([N+](=O)[O-])c1,87.5%
3,CC(=O)N(C(C)=O)c1ccc(C)cc1,99.5%
4,O=C(O)C1CCCN1C(=O)OCc1ccccc1 (stereo not given),122%
5,O=C(O)c1c[nH]c2ccccc2c1=O,87%
6,O=C1C=C[C@H](O)[C@@]2(CO)O[C@@H]12,64.6%
7,CC(=O)N(C)N=Nc1ccc(C)cc1,100%
8,COC(=O)c1cccc([N+](=O)[O-])c1,95.1%
9,Cc1[nH]n(-c2ccccc2)c(=O)c1C=NC(=S)C(N)=S,84%
10,COc1ccc2c(Cl)cc(NC(=O)Nc3c(C)cccc3C)nc2c1,41.3%
11,Nc1cc2ccccc2c(O)c1O,83.9%
12,CC1CC2C3CCC4=CC(=O)CCC4(C)C3CCC2(C)C1(O)C(=O)CO (stereo not given),100%
13,Clc1cccc(Cl)c1C1CSc2ccccc2N=C1c1ccccc1 (stereo not given),75.4%
14,CCOC(=O)C(=O)CC(=O)c1ccccc1,79.6%
15,NC(=S)c1c(N)n(C2OC(CO)C(O)C2O)c2ncnc(N)c12 (stereo not given),-21.5% (active)
16,Cc1ccc(S(=O)(=O)Oc2ccc3sc4c(CO)ccc(NCCN(C)C)c4c(=O)c3c2)cc1,-80.1% [100 µM] (active)
17,CC1(C)C2CCC1(C)C1(C2)OCCS1 (stereo not given),102%
18,CC(=O)NC(O)C(Cl)Cl (stereo not given),94.9%
19,Ic1cccs1,121%
20,O=C(c1ccc(Cl)cc1)N1CCCCC1,97.4%

row,SMILES,growth
1,CC(=O)NNC(=S)N/C=C/c1c(C)ccc([N+](=O)[O-])c1[N+](=O)[O-],100%
2,S=c1nc(-c2ccccn2)c(-c2ccccn2)n[nH]1,66.2%
3,C=C(c1ccc(N(C)C)cc1)c1ccc(N(C)C)cc1,-2.12% (active)
4,CC(C)Sc1ncnc2nc[nH]c12,91.7%
5,NNc1ncccn1,111%
6,CCCCCC(=O)OCCC1CCCCC1,70%
7,NC(=O)NCCO,111%
8,O=C(O)CC1=CCCCC1,82.8%
9,CC(=O)NCNC(C)=O,150%
10,O=C(O)c1ccc([N+](=O)[O-])cc1S(=O)(=O)O,119%
11,CC(=O)N(CCCCCCN(C(C)=O)C(C)=O)C(C)=O,106% [100 µM]
12,C=CC(C)C(C)(C)O (stereo not given),105%
13,O=c1n(CC2CO2)c(=O)n(CC2CO2)n1CC1CO1 (stereo not given),48.6%
14,COc1ccc(Br)c2c1C(=O)CC2,94.5%
15,S=C(Sc1ccc(Cl)cc1)Sc1ccc(Cl)cc1,-4.66% (active)
16,Nc1c(Br)cc(O)c2c1C(=O)c1ccccc1C2=O,70.9%
17,N#CCCN1C(=O)CCC1C(=O)O (stereo not given),109%
18,CC(CC(CCC(=O)O)(c1ccccc1)c1ccccc1)N(C)C (stereo not given),102%
19,CCC(/C=C\C(C)=O)CC,102%
20,O=C(OCC1CCCO1)c1ccc([N+](=O)[O-])cc1 (stereo not given),91.8%
